Measured values reported in PubChem BioAssay AID1159580 (chemical genetic matrix, 2015).
About 2,000 (36%) of roughly 5,500 compounds were called active. Not shown: some 18% with an inconclusive outcome. No stated cut-off is given here; in the data, active means normalized growth mostly below about 0.91 (no sharp cut-off); inconclusive means no clear call, values can overlap the other calls; inactive means mostly above about 0.92. The list shows a part of the results.

Experiment: chemical genetic growth profiling, strain panel (AID 1159580);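 further: tested at 20 µM; growth read once vehicle control cultures reached saturation at 30 °C; 1 = growth at the plate median or of vehicle wells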
Details: S. cerevisiae deletion strains, growth OD

Measured: normalized growth

CC(=O)N[C@H](C(=O)O)C(C)(C)SN=O
inactive: locus YAL013W, strain DEP1, stronger effect = lower value 1.01 | locus YAL040C, strain CLN3, stronger effect = lower value 1.01 | locus YCL061C, strain MRC1 (second series), stronger effect = lower value 1.01 | locus YDR363W, strain ESC2, stronger effect = lower value 0.989 | locus YER002W, strain NOP16, stronger effect = lower value 1.01 | locus YGR078C, strain PAC10, stronger effect = lower value 1.02 | locus YGR229C, strain SMI1, stronger effect = lower value 1 | locus YMR307W, strain GAS1, stronger effect = lower value 0.987 | locus YNL128W, strain TEP1, stronger effect = lower value 0.998 | locus YNL153C, strain GIM3, stronger effect = lower value 1.02 | locus YNL175C, strain NOP13, stronger effect = lower value 1.01 | locus YNL197C, strain WHI3, stronger effect = lower value 1.01 | locus YNL224C, strain SQS1, stronger effect = lower value 1.02 | locus YNL322C, strain KRE1, stronger effect = lower value 1.01 | locus YOR083W, strain WHI5 (second series), stronger effect = lower value 1.02 | locus YPL241C, strain CIN2, stronger effect = lower value 1.01
